Measured values from ChEMBL document CHEMBL1961873, “Compounds: GSK PKIS; Assays: Nanosyn kinase panel” (2012).
Several values for one entry are separate records, joined by “and”; a condition that tells them apart may be missing. Identical values can stand only once.

What was measured:
[1] = target: 5'-AMP-activated protein kinase catalytic subunit alpha-2 (Homo sapiens) (UniProt P54646); conditions: at 1 µM
[2] = target: T1, NUAK family SNF1-like kinase 1 (Homo sapiens) (UniProt O60285); conditions: at 0.1 µM
T1 sequence (whole entry): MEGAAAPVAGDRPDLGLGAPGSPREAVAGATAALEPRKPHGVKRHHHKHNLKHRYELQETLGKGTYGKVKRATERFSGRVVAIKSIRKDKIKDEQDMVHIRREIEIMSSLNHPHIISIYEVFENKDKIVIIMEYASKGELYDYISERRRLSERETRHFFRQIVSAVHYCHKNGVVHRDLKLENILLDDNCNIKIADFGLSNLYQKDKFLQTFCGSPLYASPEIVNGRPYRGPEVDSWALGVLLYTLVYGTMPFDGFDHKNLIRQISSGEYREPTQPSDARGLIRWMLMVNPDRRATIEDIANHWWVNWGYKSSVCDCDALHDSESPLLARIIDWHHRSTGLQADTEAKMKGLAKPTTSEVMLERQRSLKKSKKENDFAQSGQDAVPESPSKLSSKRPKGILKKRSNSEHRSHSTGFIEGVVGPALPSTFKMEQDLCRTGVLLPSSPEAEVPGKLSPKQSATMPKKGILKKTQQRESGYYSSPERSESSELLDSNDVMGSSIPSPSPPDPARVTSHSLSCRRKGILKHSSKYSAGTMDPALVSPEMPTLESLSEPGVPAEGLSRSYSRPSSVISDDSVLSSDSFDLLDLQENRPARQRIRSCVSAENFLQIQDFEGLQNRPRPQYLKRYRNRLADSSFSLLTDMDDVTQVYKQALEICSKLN

[3] = target: T1, NUAK family SNF1-like kinase 1 (Homo sapiens); conditions: at 1 µM
[4] = target: T2, Serine/threonine-protein kinase BRSK1 (Homo sapiens) (UniProt Q8TDC3); conditions: at 0.1 µM
T2 sequence (whole entry): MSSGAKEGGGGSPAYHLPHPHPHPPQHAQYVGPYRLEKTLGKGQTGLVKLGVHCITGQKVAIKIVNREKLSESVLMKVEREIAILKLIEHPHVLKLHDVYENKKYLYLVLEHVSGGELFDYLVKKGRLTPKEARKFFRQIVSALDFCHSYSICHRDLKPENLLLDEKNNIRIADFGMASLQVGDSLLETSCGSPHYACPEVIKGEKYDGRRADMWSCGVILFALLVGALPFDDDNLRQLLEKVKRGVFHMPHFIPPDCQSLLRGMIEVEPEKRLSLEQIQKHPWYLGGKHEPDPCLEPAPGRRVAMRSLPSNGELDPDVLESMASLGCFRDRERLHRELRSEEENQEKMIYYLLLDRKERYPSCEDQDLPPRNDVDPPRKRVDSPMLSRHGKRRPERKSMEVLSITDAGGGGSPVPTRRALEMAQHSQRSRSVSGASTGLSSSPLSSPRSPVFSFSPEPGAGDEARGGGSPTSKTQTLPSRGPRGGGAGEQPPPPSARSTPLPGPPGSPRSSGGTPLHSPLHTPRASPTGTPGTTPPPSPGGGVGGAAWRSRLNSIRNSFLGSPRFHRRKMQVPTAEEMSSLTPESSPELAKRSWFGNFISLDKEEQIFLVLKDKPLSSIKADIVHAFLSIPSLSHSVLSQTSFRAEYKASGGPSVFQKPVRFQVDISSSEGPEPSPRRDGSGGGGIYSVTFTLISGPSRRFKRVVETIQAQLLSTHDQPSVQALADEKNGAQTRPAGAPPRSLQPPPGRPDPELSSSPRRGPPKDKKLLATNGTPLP

[5] = target: T2, Serine/threonine-protein kinase BRSK1 (Homo sapiens); conditions: at 1 µM
[6] = target: T3, Serine/threonine-protein kinase BRSK2 (Homo sapiens) (UniProt Q8IWQ3); conditions: at 0.1 µM
T3 sequence (whole entry): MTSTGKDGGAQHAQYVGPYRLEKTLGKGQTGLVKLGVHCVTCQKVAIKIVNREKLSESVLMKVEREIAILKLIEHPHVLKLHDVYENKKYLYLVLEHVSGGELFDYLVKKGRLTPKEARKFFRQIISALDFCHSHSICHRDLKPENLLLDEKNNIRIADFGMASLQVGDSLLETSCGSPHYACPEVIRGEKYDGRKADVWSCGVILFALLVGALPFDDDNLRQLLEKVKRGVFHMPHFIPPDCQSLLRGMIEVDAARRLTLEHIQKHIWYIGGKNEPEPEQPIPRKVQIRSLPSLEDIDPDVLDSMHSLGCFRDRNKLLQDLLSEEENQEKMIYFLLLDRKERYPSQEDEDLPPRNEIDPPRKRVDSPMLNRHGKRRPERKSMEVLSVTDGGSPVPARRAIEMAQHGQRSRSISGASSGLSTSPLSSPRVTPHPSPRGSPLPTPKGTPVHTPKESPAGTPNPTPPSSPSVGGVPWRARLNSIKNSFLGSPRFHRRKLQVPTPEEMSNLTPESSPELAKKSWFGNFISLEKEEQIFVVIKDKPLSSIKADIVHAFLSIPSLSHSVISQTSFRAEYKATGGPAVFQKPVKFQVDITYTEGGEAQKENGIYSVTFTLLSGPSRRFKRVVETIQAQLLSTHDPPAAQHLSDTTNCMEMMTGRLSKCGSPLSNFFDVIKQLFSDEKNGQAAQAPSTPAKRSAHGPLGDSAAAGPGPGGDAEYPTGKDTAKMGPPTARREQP

[7] = target: T3, Serine/threonine-protein kinase BRSK2 (Homo sapiens); conditions: at 1 µM
[8] = target: Calcium/calmodulin-dependent protein kinase type 1D (Homo sapiens) (UniProt Q8IU85); conditions: at 0.1 µM
Chain of Calcium/calmodulin-dependent protein kinase type 1D (Homo sapiens) (Q8IU85 whole entry, looked up): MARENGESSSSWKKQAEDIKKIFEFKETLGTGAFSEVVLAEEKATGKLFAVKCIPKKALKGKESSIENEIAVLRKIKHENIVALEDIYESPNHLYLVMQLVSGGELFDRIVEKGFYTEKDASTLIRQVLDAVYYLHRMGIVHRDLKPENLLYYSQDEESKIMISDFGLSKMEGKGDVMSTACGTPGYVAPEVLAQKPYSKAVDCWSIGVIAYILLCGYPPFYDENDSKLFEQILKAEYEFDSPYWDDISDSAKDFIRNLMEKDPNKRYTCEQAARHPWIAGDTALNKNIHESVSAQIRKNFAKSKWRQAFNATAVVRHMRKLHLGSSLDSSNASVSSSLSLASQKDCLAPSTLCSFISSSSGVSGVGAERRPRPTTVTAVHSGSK

[9] = target: Calcium/calmodulin-dependent protein kinase type 1D (Homo sapiens) (UniProt Q8IU85); conditions: at 1 µM
[10] = target: Calcium/calmodulin-dependent protein kinase type II subunit alpha (Homo sapiens) (UniProt Q9UQM7); conditions: at 0.1 µM
Chain of Calcium/calmodulin-dependent protein kinase type II subunit alpha (Homo sapiens) (Q9UQM7 whole entry): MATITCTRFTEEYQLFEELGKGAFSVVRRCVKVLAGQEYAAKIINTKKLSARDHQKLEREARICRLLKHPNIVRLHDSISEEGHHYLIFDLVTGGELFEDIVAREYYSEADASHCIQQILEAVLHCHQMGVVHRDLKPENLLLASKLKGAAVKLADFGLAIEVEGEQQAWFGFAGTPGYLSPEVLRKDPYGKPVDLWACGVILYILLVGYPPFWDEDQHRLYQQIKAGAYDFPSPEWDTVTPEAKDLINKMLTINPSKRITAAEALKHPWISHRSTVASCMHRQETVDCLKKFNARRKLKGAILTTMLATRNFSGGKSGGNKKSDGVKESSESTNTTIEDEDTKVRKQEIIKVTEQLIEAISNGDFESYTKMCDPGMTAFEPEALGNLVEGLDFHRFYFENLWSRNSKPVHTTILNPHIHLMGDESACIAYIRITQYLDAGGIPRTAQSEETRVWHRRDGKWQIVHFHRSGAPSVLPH

[11] = target: Calcium/calmodulin-dependent protein kinase type II subunit alpha (Homo sapiens) (UniProt Q9UQM7); conditions: at 1 µM
[12] = target: Calcium/calmodulin-dependent protein kinase type II subunit delta (Homo sapiens) (UniProt Q13557); conditions: at 0.1 µM
Chain of Calcium/calmodulin-dependent protein kinase type II subunit delta (Homo sapiens) (Q13557 whole entry): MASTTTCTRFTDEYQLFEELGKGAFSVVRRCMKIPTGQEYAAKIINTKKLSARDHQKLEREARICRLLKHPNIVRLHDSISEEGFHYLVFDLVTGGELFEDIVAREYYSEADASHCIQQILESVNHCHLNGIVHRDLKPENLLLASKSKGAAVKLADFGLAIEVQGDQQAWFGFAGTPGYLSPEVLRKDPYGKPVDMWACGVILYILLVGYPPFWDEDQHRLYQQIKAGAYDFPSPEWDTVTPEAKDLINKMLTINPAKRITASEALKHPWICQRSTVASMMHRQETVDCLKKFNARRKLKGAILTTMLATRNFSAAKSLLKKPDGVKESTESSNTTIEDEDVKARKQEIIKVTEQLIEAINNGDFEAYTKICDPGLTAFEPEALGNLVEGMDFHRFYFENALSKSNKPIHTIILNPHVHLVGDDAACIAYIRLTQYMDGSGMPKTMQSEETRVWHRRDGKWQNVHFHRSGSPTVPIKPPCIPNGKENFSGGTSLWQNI

[13] = target: Calcium/calmodulin-dependent protein kinase type II subunit delta (Homo sapiens) (UniProt Q13557); conditions: at 1 µM
[14] = target: T4, Calcium/calmodulin-dependent protein kinase type IV (Homo sapiens) (UniProt Q16566); conditions: at 0.1 µM
T4 sequence (whole entry): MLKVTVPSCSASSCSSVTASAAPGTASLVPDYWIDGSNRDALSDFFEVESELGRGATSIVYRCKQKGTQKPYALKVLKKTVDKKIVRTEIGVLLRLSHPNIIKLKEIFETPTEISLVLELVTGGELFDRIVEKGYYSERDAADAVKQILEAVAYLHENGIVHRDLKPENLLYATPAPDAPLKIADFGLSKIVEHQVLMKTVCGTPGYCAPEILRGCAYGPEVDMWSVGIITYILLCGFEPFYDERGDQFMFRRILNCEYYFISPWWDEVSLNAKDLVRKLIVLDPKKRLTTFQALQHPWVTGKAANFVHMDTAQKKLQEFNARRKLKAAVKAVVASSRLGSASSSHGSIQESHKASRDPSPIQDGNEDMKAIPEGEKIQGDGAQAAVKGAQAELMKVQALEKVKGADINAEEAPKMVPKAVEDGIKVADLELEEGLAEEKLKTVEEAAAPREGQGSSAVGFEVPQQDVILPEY

[15] = target: T4, Calcium/calmodulin-dependent protein kinase type IV (Homo sapiens); conditions: at 1 µM
[16] = target: T5, Serine/threonine-protein kinase Chk1 (Homo sapiens) (UniProt O14757); conditions: at 0.1 µM
T5 sequence (whole entry): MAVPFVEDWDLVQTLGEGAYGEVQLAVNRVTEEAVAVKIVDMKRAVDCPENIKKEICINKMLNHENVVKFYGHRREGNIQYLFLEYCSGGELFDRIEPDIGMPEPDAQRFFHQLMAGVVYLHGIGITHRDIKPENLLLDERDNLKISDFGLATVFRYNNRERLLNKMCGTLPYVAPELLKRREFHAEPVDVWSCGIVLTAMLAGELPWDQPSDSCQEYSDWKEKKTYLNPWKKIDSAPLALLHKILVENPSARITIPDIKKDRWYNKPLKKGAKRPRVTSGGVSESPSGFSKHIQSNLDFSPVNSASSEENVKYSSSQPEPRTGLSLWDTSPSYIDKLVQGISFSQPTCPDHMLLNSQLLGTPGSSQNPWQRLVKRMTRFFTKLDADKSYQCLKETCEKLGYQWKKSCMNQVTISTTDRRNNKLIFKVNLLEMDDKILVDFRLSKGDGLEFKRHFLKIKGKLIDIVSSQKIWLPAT

[17] = target: T5, Serine/threonine-protein kinase Chk1 (Homo sapiens); conditions: at 1 µM
[18] = target: Serine/threonine-protein kinase Chk2 (Homo sapiens) (UniProt O96017); conditions: at 0.1 µM
Chain of Serine/threonine-protein kinase Chk2 (Homo sapiens) (O96017 whole entry): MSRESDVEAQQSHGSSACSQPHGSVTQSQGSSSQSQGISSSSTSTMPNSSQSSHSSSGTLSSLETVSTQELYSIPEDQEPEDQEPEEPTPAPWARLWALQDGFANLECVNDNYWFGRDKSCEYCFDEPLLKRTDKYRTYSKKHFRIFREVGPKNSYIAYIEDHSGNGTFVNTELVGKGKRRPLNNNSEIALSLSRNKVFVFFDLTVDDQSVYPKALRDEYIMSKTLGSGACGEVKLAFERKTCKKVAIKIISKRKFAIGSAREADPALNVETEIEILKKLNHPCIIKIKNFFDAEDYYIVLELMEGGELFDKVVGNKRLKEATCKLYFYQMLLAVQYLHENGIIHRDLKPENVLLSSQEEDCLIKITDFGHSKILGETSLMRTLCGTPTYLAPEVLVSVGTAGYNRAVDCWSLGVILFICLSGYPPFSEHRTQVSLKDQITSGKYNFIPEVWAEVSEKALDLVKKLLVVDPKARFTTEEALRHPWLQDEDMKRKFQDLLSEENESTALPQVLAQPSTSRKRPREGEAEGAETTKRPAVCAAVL

[19] = target: Serine/threonine-protein kinase Chk2 (Homo sapiens) (UniProt O96017); conditions: at 1 µM
[20] = target: Death-associated protein kinase 1 (Homo sapiens) (UniProt P53355); conditions: at 0.1 µM;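 further: reported figure is the mean inhibition of DAPK1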
Chain of Death-associated protein kinase 1 (Homo sapiens) (P53355 whole entry, looked up): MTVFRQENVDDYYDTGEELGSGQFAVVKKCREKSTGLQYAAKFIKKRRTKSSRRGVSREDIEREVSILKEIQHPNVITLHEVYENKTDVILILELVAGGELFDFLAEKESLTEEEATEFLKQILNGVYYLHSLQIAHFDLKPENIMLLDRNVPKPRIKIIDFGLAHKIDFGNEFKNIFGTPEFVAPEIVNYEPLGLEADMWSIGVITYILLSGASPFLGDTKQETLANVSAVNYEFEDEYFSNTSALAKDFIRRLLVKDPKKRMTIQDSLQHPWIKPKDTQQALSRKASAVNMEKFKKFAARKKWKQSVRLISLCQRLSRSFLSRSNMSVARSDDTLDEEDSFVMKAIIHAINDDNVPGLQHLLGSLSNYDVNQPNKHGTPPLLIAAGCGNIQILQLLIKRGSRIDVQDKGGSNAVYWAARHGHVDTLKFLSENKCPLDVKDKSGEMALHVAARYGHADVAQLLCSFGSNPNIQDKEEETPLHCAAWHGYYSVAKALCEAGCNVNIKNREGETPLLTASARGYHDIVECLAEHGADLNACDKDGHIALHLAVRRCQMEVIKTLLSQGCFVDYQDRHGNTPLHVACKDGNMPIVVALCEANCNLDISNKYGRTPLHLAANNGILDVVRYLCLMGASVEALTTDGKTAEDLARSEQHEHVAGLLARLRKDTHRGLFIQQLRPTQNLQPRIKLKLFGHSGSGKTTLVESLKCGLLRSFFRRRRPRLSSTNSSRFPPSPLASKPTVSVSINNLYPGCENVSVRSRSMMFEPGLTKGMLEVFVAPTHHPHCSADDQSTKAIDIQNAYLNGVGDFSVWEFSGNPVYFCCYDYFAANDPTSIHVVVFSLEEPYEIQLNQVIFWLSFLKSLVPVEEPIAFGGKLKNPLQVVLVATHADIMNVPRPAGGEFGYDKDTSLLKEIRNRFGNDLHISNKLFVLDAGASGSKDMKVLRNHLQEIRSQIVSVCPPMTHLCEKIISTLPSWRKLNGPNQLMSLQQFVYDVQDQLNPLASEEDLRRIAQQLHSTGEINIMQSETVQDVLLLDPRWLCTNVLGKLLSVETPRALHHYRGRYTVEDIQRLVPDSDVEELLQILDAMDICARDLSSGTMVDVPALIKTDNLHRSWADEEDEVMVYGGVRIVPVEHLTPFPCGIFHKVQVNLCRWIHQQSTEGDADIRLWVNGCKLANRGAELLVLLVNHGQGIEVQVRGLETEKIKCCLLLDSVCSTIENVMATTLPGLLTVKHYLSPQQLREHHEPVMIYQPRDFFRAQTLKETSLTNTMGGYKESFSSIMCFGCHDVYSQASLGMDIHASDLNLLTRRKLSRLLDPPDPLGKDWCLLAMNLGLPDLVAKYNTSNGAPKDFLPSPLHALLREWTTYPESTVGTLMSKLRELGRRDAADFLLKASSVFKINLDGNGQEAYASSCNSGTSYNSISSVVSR

Chain of 5'-AMP-activated protein kinase catalytic subunit alpha-2 (Homo sapiens) (P54646 whole entry, looked up): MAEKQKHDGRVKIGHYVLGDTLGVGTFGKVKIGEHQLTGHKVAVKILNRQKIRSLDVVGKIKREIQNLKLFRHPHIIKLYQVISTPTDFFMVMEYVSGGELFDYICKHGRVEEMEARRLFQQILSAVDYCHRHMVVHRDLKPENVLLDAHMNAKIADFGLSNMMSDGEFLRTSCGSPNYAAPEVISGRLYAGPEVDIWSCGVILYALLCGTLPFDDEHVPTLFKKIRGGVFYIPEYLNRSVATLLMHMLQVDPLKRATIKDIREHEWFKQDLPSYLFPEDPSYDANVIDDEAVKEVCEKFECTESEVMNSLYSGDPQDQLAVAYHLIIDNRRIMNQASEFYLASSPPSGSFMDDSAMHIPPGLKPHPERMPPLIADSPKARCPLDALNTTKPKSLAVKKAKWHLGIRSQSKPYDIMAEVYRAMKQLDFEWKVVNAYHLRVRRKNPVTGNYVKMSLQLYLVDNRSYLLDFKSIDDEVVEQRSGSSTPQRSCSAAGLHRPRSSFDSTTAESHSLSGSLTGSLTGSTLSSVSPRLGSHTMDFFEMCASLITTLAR

SMILES: NC(=O)c1ccc2c(-c3ccnc(NCCCO)n3)c(-c3ccc(F)cc3)nn2c1
- inhibition [1]: 4.65%
- inhibition [2]: 2.9%
- inhibition [3]: 4.34%
- inhibition [4]: 2.91%
- inhibition [5]: 4.68%
- inhibition [6]: 2.27%
- inhibition [7]: 3.75%
- inhibition [8]: -0.23%
- inhibition [9]: 1.6%
- inhibition [10]: 3.83%
- inhibition [11]: 3.63%
- inhibition [12]: 4.46%
- inhibition [13]: 3.95%
- inhibition [14]: 0.65%
- inhibition [15]: 0.03%
- inhibition [16]: 8.23%
- inhibition [17]: 7.94%
- inhibition [18]: 10.1%
- inhibition [19]: 10.6%
- inhibition [20]: 11.7%

SMILES: O=C(O[C@H]1CN[C@H](C#Cc2cc3ncnc(Nc4ccc(OCc5cccc(F)c5)c(Cl)c4)c3s2)C1)N1CCOCC1
- inhibition [1]: 2.14%
- inhibition [2]: 0.4%
- inhibition [3]: 0.97%
- inhibition [4]: -0.35%
- inhibition [5]: 1.81%
- inhibition [6]: 2.06%
- inhibition [7]: 3.32%
- inhibition [8]: -0.02%
- inhibition [9]: -0.12%
- inhibition [10]: 2.9%
- inhibition [11]: 3.21%
- inhibition [12]: 3.54%
- inhibition [13]: 2.65%
- inhibition [14]: -1.14%
- inhibition [15]: -3.95%
- inhibition [16]: -1.89%
- inhibition [17]: -1.17%
- inhibition [18]: -1.01%
- inhibition [19]: 2.28%
- inhibition [20]: -1.79%

SMILES: Nc1ncnc2occ(-c3ccc(NC(=O)Nc4cc(C(F)(F)F)ccc4F)cc3)c12
- inhibition [1]: 0.27% and -2.18%
- inhibition [2]: 5.01% and 0.14%
- inhibition [3]: 6.07% and 1.77%
- inhibition [4]: 1.75% and -1.05%
- inhibition [5]: 9.34% and -0.75%
- inhibition [6]: 2.02% and -1.66%
- inhibition [7]: 6.92% and 0.75%
- inhibition [8]: 1.85% and -1.45%
- inhibition [9]: 4.86% and 2.86%
- inhibition [10]: 2.82% and -3.6%
- inhibition [11]: 3.84% and -2.75%
- inhibition [12]: 3.01% and -3.72%
- inhibition [13]: 4.94% and 0.29%
- inhibition [14]: 0.92% and -1.47%
- inhibition [15]: 6.17% and 0.48%
- inhibition [16]: 3.39% and 0.89%
- inhibition [17]: 3.36% and 1.22%
- inhibition [18]: 0.48% and -3.48%
- inhibition [19]: 2.69% and -1.74%
- inhibition [20]: 3.18% and 0.64%
